Source: PubChem
aDG glyco up = increases alpha dystroglycan glycosylation. activation, % at 10 µM. hit rate 0.22% among 360,000. AID 624168. Pro5-aDG cells, alpha-DG glycosylation AlphaScreen (IIH6); 0% Pro5, 100% B10-LARGE cell signal;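 active = activation of at least 8% versus controls, or a plate z-score of at least 8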;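 also: Pro5 are CHO cells carrying HIG-tagged alpha-DG that lacks glycosylation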
CRFR2-BP antag = CRF-BP/CRF-R2 complex antagonism; inhibition, % at 11.8 µM; HEK293 CRF-R2/CRF-BP, CRF-induced calcium fluorescence; AID 588475; hit rate 0.59% among 350,000;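 active = inhibition of the ligand-induced calcium signal above about 50% at the single tested concentration, limit read from the data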
H9c2 protect = myocardial damage modulation in H9c2 cells; H9c2 cardiomyocytes, H2O2 injury protection, ATPLite, 2 h; protection from H2O2 cell death, % at 20 µM; hit rate 0.63% among 360,000; AID 588492;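 active = compounds giving at least 50% protection of heart cells from peroxide-induced death in the single-dose screen, raw or plate-pattern-corrected value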
FAS-TE inh = blocks the thioesterase domain of human fatty acid synthase; P49327; recombinant FAS-TE, OMFH fluorogenic substrate, fluorescence endpoint; inhibition, % at 15 µM; hit rate 0.67% among 360,000;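 active = compounds whose normalised, plate-corrected inhibition of enzyme fluorescence in the single-dose primary screen is 50% or more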
CRFR2-BP ag = CRF-BP/CRF-R2 complex agonism. HEK293 CRF-R2/CRF-BP, calcium dye fluorescence (FLIPR); percent of saturating CRF peptide response. activation, % at 13.2 µM. hit rate 0.46% among 350,000. AID 588473;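 active = activation of at least 50%, plus an integration ratio under a set limit after plate pattern correction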
PfG6PD inh = PfG6PD (Plasmodium falciparum) enzyme inhibition | hit rate 0.78% among 350,000 | PfGluPho enzyme, NADPH resazurin-diaphorase fluorescence | inhibition, % at 20 µM | AID 504690;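 active = inhibition reaching at least a set limit at 20 µM in the primary screen, cut at about 59% in these data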
Of the large screens only hits and unclear results are named; the others gave an inactive call. Compounds with a hit are over-represented: about 3.2% of the library has one in this group of screens.

O=C(c1ccco1)N(Cc1cccc([N+](=O)[O-])c1)c1ccc(Br)cc1	CRFR2-BP antag 82
CC1(c2ccc(Cl)cc2)NC(=O)N(CN2CCOCC2)C1=O (stereo unspecified)	none
COC(=O)c1cc2c(-c3ccccc3)cc3ccccn3c-2c1C(=O)OC	H9c2 protect 61
O=C(NCCN1CCCCC1)Nc1cccc(C(F)(F)F)c1	none
O=C(/C=C/c1ccc2ccccc2n1)N1CCN(c2ccccc2)CC1	CRFR2-BP antag 74.7
O=S(=O)(c1ccccc1Br)N(CC(O)COCc1ccccc1)C1CC1 (stereo unspecified)	none
CC(C)(C)Nc1c(C2CCNCC2)nc2c(OCc3ccccc3)cccn12	none (no result: CRFR2-BP antag, CRFR2-BP ag, PfG6PD inh)
CC(C)=CC(=O)OCC(=O)Nc1cc([N+](=O)[O-])ccc1F	none
NS(=O)(=O)c1ccc(CCNc2ccn3nc(-c4ccc(OCCN5CCOCC5)cc4)cc3n2)cc1	H9c2 protect 66 (no result: CRFR2-BP antag, CRFR2-BP ag, PfG6PD inh)
CN1/C(=C\C(=O)COC(=O)c2ccco2)C(C)(C)c2ccccc21	none
Cc1[nH]c2ccccc2c1C(=O)CN1C(=O)NC(C)(c2ccc(Cl)cc2Cl)C1=O (stereo unspecified)	CRFR2-BP ag 67
CC(C)(C)C1=Nn2c(nnc2-c2ccco2)SC1	none
COc1ccc(/C=c2\s/c(=C/C(=O)c3ccc(C)cc3)[nH]c2=O)cc1OC	CRFR2-BP ag 182
Cc1ccc(C)c2nc3sc(C(=O)N4CCCc5ccccc54)c(N)c3cc12	CRFR2-BP ag 60
COCCN(C(=O)C1CCCO1)c1c(N)n(CC(C)C)c(=O)[nH]c1=O (stereo unspecified)	none
O=C(CCc1nnc2ccc(NCc3ccco3)nn12)N1CCCCC1	none
CN(C)N1C(N)=C(C#N)C(c2ccccc2)C2=C1CC(C)(C)CC2=O (stereo unspecified)	none
O=C(CSc1ccccc1)NC1CC1	none
COc1ccc(CN(C)C[C@H]2OCCCC[C@@H](C)Oc3ccc(NS(C)(=O)=O)cc3C(=O)N([C@H](C)CO)C[C@@H]2C)cc1	none
Cc1c(OCC(=O)NCCN2CCOCC2)ccc2c1oc(=O)c1ccccc12	H9c2 protect 61
CC(=O)c1ccc(NS(=O)(=O)c2ccc([N+](=O)[O-])cc2)cc1	none
CC1CCCC(C)N1C(=O)COC(=O)COc1ccc(C#N)cc1 (stereo unspecified)	CRFR2-BP antag 72
O=C(N/N=C/c1ccc(O)cc1)Nc1cccc2nsnc12	H9c2 protect 58.5
O=C(COC(=O)c1c[nH]c(=O)[nH]c1=O)Nc1cccc([N+](=O)[O-])c1	none
CC(C(=O)NCCSCc1cccc(Cl)c1)N(c1ccccc1)S(C)(=O)=O (stereo unspecified)	none
COc1cccc(C(c2nnnn2Cc2ccccc2)N2CCN(C3CCCC3)CC2)c1OC (stereo unspecified)	H9c2 protect 95
COc1ccc2nnc(-c3ccccc3)n2n1	none
O=C(N/N=C/c1ccc2c(c1)OCO2)c1ccc(NC(=O)c2ccccc2Cl)cc1	H9c2 protect 56.1
O=C(CN1C(=O)C2CC=CCC2C1=O)Nc1nc(-c2ccc(F)cc2)cs1 (stereo unspecified)	H9c2 protect 58
O=C(c1cc(-c2cccnc2)nc2ccc(Br)cc12)N1CCN(c2ncccn2)CC1	H9c2 protect 59
COc1cc(N2C(=O)C=CC2=O)c(OC)cc1Cl	PfG6PD inh 72
C=CCNC1=C(Cl)C(=O)c2ccccc2C1=O	aDG glyco up 9.7
COc1ccc(C2CC(c3ccc(Br)cc3)=NN2C(=O)CCC(=O)O)cc1OC (stereo unspecified)	CRFR2-BP antag 56
C=CCN1C(=O)/C(=C/c2ccc(O)cc2)S/C1=N/c1nccs1	CRFR2-BP ag 65.2
O=C(C[n+]1ccc(C(=O)NCc2ccccc2)cc1)c1ccc(Cl)cc1	none
COc1cc2cc(-c3ccc(OC)c(OC)c3C)nc(N)c2cc1OC	none
CCOc1ccccc1N1CC(C(=O)Nc2cc(S(=O)(=O)N3CCOCC3)ccc2OC(C)C)CC1=O (stereo unspecified)	none
CC12CC3CC(C)(C1)CC(C(=O)Nc1nncs1)(C3)C2	none
O=[N+]([O-])c1c(N2CCN(CCO)CC2)nc2ccccn12	none
CC1(C)c2[nH]c3ccccc3c2C[C@H]2C(=O)N(Cc3ccccc3)C(=O)N21	CRFR2-BP antag 60
CCC(C)c1ccccc1NC(=O)CN1CCN(C/C=C/c2ccccc2)CC1 (stereo unspecified)	none
O=c1[nH]c(=S)[nH]nc1Cc1ccccc1	none
CCN(C(=O)COC(=O)c1ccc2c(=O)n3c(nc2c1)CCC3)C1CCS(=O)(=O)C1 (stereo unspecified)	none
C=CCn1c(SCc2c(C)noc2C)nc2cc(C(=O)O)ccc2c1=O	none
CCCCCn1nc(-c2ccccc2)c2nc3ccccc3nc21	CRFR2-BP ag 176
c1ccc2c(c1)nnn2-c1ncnc2sc3c(c12)CCCC3	CRFR2-BP antag 62.2
COCCN1C(=O)/C(=C/c2ccc(N3CCCC3)cc2)SC1=S	CRFR2-BP ag 265
O=C(O[C@@H]1OC2COC(=O)c3cc(O)c(O)c(O)c3-c3c(cc(O)c(O)c3O)C(=O)O[C@@H]([C@H]1O)[C@@H]2O)c1cc(O)c(O)c(O)c1	PfG6PD inh 111
CC(=O)OCCn1c(C)[n+](CCOC(C)=O)c2cc(Cl)c(Cl)cc21	none
CCc1ccc(-c2csc(-c3c[nH]c4ccccc34)n2)cc1	none
CC(C)OC(=O)c1cccc(NC(=O)CSc2nnc(N)s2)c1	none
Cc1c(NS(=O)(=O)c2cccs2)cccc1-c1nc2cccnc2s1	none
O=C(C1CCCO1)N1CCN(C(=S)Nc2ccccc2C(F)(F)F)CC1 (stereo unspecified)	none
COc1cc(NC(=O)c2ccc(-c3cn[nH]c3)c3ccoc23)cc(OC)c1OC	H9c2 protect 66.5 (no result: CRFR2-BP antag, CRFR2-BP ag, PfG6PD inh)
CC(C)(C)C1CCc2c(sc(NC(=O)C3CC=CCC3C(=O)O)c2C#N)C1 (stereo unspecified)	CRFR2-BP antag 61
Cc1cc([N+](=O)[O-])nn1CC(=O)N/N=C/c1ccccc1O	H9c2 protect 58
Cc1ccc(N=Cc2sc(O)c3ccccc23)c(C)c1	none
O=C1C(Cl)=C(Nc2ccccc2)C(=O)c2ccccc21	CRFR2-BP antag 83
COc1ccc(NC(=O)CN(C)CC(=O)N(C)C2(C#N)CCC(C)CC2)cc1 (stereo unspecified)	none
COc1ccc(O)c(/C=N/NC(=O)c2c(C)nnn2-c2nonc2N)c1	H9c2 protect 55
Cc1ccc(S(=O)(=O)N/N=C/c2ccc(OC3CSC3)cc2)cc1	CRFR2-BP ag 75.4
Cc1onc(-c2c(F)cccc2Cl)c1C(=O)Nc1cc2cc([N+](=O)[O-])ccc2oc1=O	none (no result: CRFR2-BP antag, CRFR2-BP ag, PfG6PD inh)
